# “And” between values parts separate entries of the source, which are not always exact repeats. Identical values can stand only once. The whole screen tested about 5,500 compounds, of which about 2,000 (36%) were called active. Another 18% or so got no clear call; they are omitted. No stated cut-off is given here; in the data, active means normalized growth mostly below about 0.91 (no sharp cut-off); inconclusive means no clear call, values can overlap the other calls; inactive means mostly above about 0.92. This is one part of the list. More than one record can exist for a structure, and the calls need not agree.
# Assay: chemical genetic growth profiling, strain panel (AID 1159580);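 further: tested at 20 µM; growth read once vehicle control cultures reached saturation at 30 °C; 1 = growth at the plate median or of vehicle wells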
# Conditions: growth OD
smiles,measurement,setting,value
CSc1ccc2c(c1)N(CCC1CCCCN1C)c1ccccc1S2 (stereo not given),normalized growth,"S. cerevisiae deletion strains, locus YJR075W, strain HOC1, stronger effect = lower value",0.823 (active)
same,normalized growth,"S. cerevisiae deletion strains, locus YKL009W, strain mrt4, stronger effect = lower value",0.978 (inactive)
same,normalized growth,"S. cerevisiae deletion strains, locus YKL068W, stronger effect = lower value",1.01 (inactive)
same,normalized growth,"S. cerevisiae deletion strains, locus YKL085W, strain MDH1 (second series), stronger effect = lower value",1 (inactive)
same,normalized growth,"S. cerevisiae deletion strains, locus YKL085W, strain MDH1, stronger effect = lower value",1 (inactive)
same,normalized growth,"S. cerevisiae deletion strains, locus YKL160W, strain elf1, stronger effect = lower value",0.937 (inactive)
same,normalized growth,"S. cerevisiae deletion strains, locus YKL190W, strain CNB1, stronger effect = lower value",0.0633 (active)
same,normalized growth,"S. cerevisiae deletion strains, locus YKR001C, strain vps1, stronger effect = lower value",0.0672 (active)
same,normalized growth,"S. cerevisiae deletion strains, locus YKR026C, strain gcn3, stronger effect = lower value",1.02 (inactive)
same,normalized growth,"S. cerevisiae deletion strains, locus YKR091W, strain srl3, stronger effect = lower value",1.03 (inactive)
same,normalized growth,"S. cerevisiae deletion strains, locus YLL001W, strain dnm1, stronger effect = lower value",0.964 (inactive)
same,normalized growth,"S. cerevisiae deletion strains, locus YLL026W, stronger effect = lower value",0.981 (inactive)
same,normalized growth,"S. cerevisiae deletion strains, locus YLL041C, strain sdh2, stronger effect = lower value",0.976 (inactive)
same,normalized growth,"S. cerevisiae deletion strains, locus YLR027C, strain aat2, stronger effect = lower value",0.946 (inactive)
same,normalized growth,"S. cerevisiae deletion strains, locus YLR039C, strain RIC1, stronger effect = lower value",0.175 (active)
same,normalized growth,"S. cerevisiae deletion strains, locus YLR058C, strain SHM2, stronger effect = lower value",0.0859 (active)
same,normalized growth,"S. cerevisiae deletion strains, locus YLR102C, strain apc9, stronger effect = lower value",0.176 (active)
same,normalized growth,"S. cerevisiae deletion strains, locus YLR113W, strain HOG1, stronger effect = lower value",0.996 (inactive)
same,normalized growth,"S. cerevisiae deletion strains, locus YLR221C, strain rsa3, stronger effect = lower value",0.932 (inactive)
same,normalized growth,"S. cerevisiae deletion strains, locus YLR258W, strain gsy2, stronger effect = lower value",0.941 (inactive)
same,normalized growth,"S. cerevisiae deletion strains, locus YLR262C, strain YPT6 (second series), stronger effect = lower value",1.1 (inactive)
same,normalized growth,"S. cerevisiae deletion strains, locus YLR262C, strain YPT6, stronger effect = lower value",0.155 (active)
same,normalized growth,"S. cerevisiae deletion strains, locus YLR268W, strain sec22, stronger effect = lower value",0.122 (active)
same,normalized growth,"S. cerevisiae deletion strains, locus YLR320W, strain mms22, stronger effect = lower value",1 (inactive)
same,normalized growth,"S. cerevisiae deletion strains, locus YLR330W, strain CHS5, stronger effect = lower value",0.0954 (active)
same,normalized growth,"S. cerevisiae deletion strains, locus YLR342W, strain FKS1 (second series), stronger effect = lower value",0.07 (active)
same,normalized growth,"S. cerevisiae deletion strains, locus YLR342W, strain FKS1, stronger effect = lower value",0.866 (active)
same,normalized growth,"S. cerevisiae deletion strains, locus YLR357W, strain rsc2, stronger effect = lower value",0.996 (inactive)
same,normalized growth,"S. cerevisiae deletion strains, locus YLR370C, strain arc18, stronger effect = lower value",0.962 (inactive)
same,normalized growth,"S. cerevisiae deletion strains, locus YLR371W, strain rom2, stronger effect = lower value",0.116 (active)
same,normalized growth,"S. cerevisiae deletion strains, locus YLR384C, strain iki3, stronger effect = lower value",0.984 (inactive)
same,normalized growth,"S. cerevisiae deletion strains, locus YLR418C, strain cdc73, stronger effect = lower value",0.155 (active)
same,normalized growth,"S. cerevisiae deletion strains, locus YML016C, strain PPZ1, stronger effect = lower value",0.0677 (active)
same,normalized growth,"S. cerevisiae deletion strains, locus YML032C, strain rad52, stronger effect = lower value",0.484 (active)
same,normalized growth,"S. cerevisiae deletion strains, locus YML120C, strain ndi1, stronger effect = lower value",0.971 (inactive)
same,normalized growth,"S. cerevisiae deletion strains, locus YML124C, strain tub3, stronger effect = lower value",0.282 (active)
same,normalized growth,"S. cerevisiae deletion strains, locus YMR058W, strain fet3, stronger effect = lower value",0.859 (active)
same,normalized growth,"S. cerevisiae deletion strains, locus YMR078C, strain ctf18, stronger effect = lower value",1.04 (inactive)
same,normalized growth,"S. cerevisiae deletion strains, locus YMR125W, strain sto1, stronger effect = lower value",0.95 (inactive)
same,normalized growth,"S. cerevisiae deletion strains, locus YMR129W, stronger effect = lower value",0.977 (inactive)
same,normalized growth,"S. cerevisiae deletion strains, locus YMR205C, strain PFK2, stronger effect = lower value",0.966 (inactive)
same,normalized growth,"S. cerevisiae deletion strains, locus YMR223W, strain ubp8, stronger effect = lower value",0.142 (active)
same,normalized growth,"S. cerevisiae deletion strains, locus YMR231W, strain pep5, stronger effect = lower value",0.32 (active)
same,normalized growth,"S. cerevisiae deletion strains, locus YMR263W, strain SAP30, stronger effect = lower value",0.569 (active)
same,normalized growth,"S. cerevisiae deletion strains, locus YMR307W, strain GAS1, stronger effect = lower value",0.123 (active) and 0.981 (inactive)
same,normalized growth,"S. cerevisiae deletion strains, locus YNL067W, strain RPL9B, stronger effect = lower value",0.221 (active)
same,normalized growth,"S. cerevisiae deletion strains, locus YNL071W, strain lat1, stronger effect = lower value",1.05 (inactive)
same,normalized growth,"S. cerevisiae deletion strains, locus YNL128W, strain TEP1, stronger effect = lower value",1 (inactive)
same,normalized growth,"S. cerevisiae deletion strains, locus YNL153C, strain GIM3, stronger effect = lower value",0.0926 (active)
same,normalized growth,"S. cerevisiae deletion strains, locus YNL175C, strain NOP13, stronger effect = lower value",1.07 (inactive)
same,normalized growth,"S. cerevisiae deletion strains, locus YNL183C, strain NPR1, stronger effect = lower value",0.944 (inactive)
same,normalized growth,"S. cerevisiae deletion strains, locus YNL197C, strain WHI3, stronger effect = lower value",1.05 (inactive)
same,normalized growth,"S. cerevisiae deletion strains, locus YNL209W, strain ssb2, stronger effect = lower value",0.856 (active)
same,normalized growth,"S. cerevisiae deletion strains, locus YNL224C, strain SQS1, stronger effect = lower value",1.11 [resistant] (active)
same,normalized growth,"S. cerevisiae deletion strains, locus YNL233W, strain BNI4, stronger effect = lower value",0.0906 (active)
same,normalized growth,"S. cerevisiae deletion strains, locus YNL248C, strain rpa49, stronger effect = lower value",0.978 (inactive)
same,normalized growth,"S. cerevisiae deletion strains, locus YNL250W, strain rad50, stronger effect = lower value",1 (inactive)
same,normalized growth,"S. cerevisiae deletion strains, locus YNL271C, strain bni1, stronger effect = lower value",1 (inactive)
same,normalized growth,"S. cerevisiae deletion strains, locus YNL298W, strain CLA4, stronger effect = lower value",1 (inactive)
same,normalized growth,"S. cerevisiae deletion strains, locus YNL307C, strain MCK1, stronger effect = lower value",0.1 (active)
same,normalized growth,"S. cerevisiae deletion strains, locus YNL322C, strain KRE1 (second series), stronger effect = lower value",1.04 (inactive)
same,normalized growth,"S. cerevisiae deletion strains, locus YNL322C, strain KRE1, stronger effect = lower value",0.0818 (active)
same,normalized growth,"S. cerevisiae deletion strains, locus YNR049C, strain mso1, stronger effect = lower value",0.968 (inactive)
same,normalized growth,"S. cerevisiae deletion strains, locus YNR052C, strain pop2, stronger effect = lower value",0.133 (active)
same,normalized growth,"S. cerevisiae deletion strains, locus YOL006C, strain TOP1, stronger effect = lower value",0.115 (active)
same,normalized growth,"S. cerevisiae deletion strains, locus YOL012C, strain htz1",0.211 (inactive)
same,normalized growth,"S. cerevisiae deletion strains, locus YOL147C, strain pex11, stronger effect = lower value",0.176 (active)
same,normalized growth,"S. cerevisiae deletion strains, locus YOR001W, strain rrp6, stronger effect = lower value",0.956 (inactive)
same,normalized growth,"S. cerevisiae deletion strains, locus YOR061W, strain CKA2, stronger effect = lower value",0.0575 (active)
same,normalized growth,"S. cerevisiae deletion strains, locus YOR069W, strain VPS5, stronger effect = lower value",0.36 (active)
same,normalized growth,"S. cerevisiae deletion strains, locus YOR070C, strain gyp1, stronger effect = lower value",0.948 (inactive)
same,normalized growth,"S. cerevisiae deletion strains, locus YOR080W, strain dia2, stronger effect = lower value",0.976 (inactive)
same,normalized growth,"S. cerevisiae deletion strains, locus YOR083W, strain WHI5 (second series), stronger effect = lower value",0.774 (active)
same,normalized growth,"S. cerevisiae deletion strains, locus YOR083W, strain WHI5, stronger effect = lower value",0.915 (inactive)
same,normalized growth,"S. cerevisiae deletion strains, locus YOR106W, strain vam3, stronger effect = lower value",0.88 (inactive)
same,normalized growth,"S. cerevisiae deletion strains, locus YOR136W, strain idh2, stronger effect = lower value",0.139 (active)
same,normalized growth,"S. cerevisiae deletion strains, locus YOR144C, strain elg1, stronger effect = lower value",0.541 (active)
same,normalized growth,"S. cerevisiae deletion strains, locus YOR184W, strain ser1, stronger effect = lower value",0.128 (active)
same,normalized growth,"S. cerevisiae deletion strains, locus YOR231W, strain MKK1, stronger effect = lower value",1 (inactive)
same,normalized growth,"S. cerevisiae deletion strains, locus YOR265W, strain rbl2, stronger effect = lower value",0.961 (inactive)
same,normalized growth,"S. cerevisiae deletion strains, locus YOR270C, strain vph1, stronger effect = lower value",0.866 (inactive)
same,normalized growth,"S. cerevisiae deletion strains, locus YOR290C, strain snf2, stronger effect = lower value",0.981 (inactive)
same,normalized growth,"S. cerevisiae deletion strains, locus YOR316C, strain cot1, stronger effect = lower value",0.132 (active)
same,normalized growth,"S. cerevisiae deletion strains, locus YPL051W, strain arl3, stronger effect = lower value",0.881 (active)
same,normalized growth,"S. cerevisiae deletion strains, locus YPL078C, strain atp4, stronger effect = lower value",0.989 (inactive)
same,normalized growth,"S. cerevisiae deletion strains, locus YPL106C, strain sse1, stronger effect = lower value",1.02 (inactive)
same,normalized growth,"S. cerevisiae deletion strains, locus YPL240C, strain hsp82, stronger effect = lower value",0.98 (inactive)
same,normalized growth,"S. cerevisiae deletion strains, locus YPL241C, strain CIN2, stronger effect = lower value",0.107 (active) and 0.972 (inactive)
same,normalized growth,"S. cerevisiae deletion strains, locus YPL256C, strain CLN2, stronger effect = lower value",0.975 (inactive)
same,normalized growth,"S. cerevisiae deletion strains, locus YPR119W, strain clb2, stronger effect = lower value",0.31 (active)
same,normalized growth,"S. cerevisiae deletion strains, locus YPR141C, strain kar3, stronger effect = lower value",1.02 (inactive)
same,normalized growth,"S. cerevisiae deletion strains, locus YPR163C, strain tif3, stronger effect = lower value",0.0768 (active)
same,normalized growth,"S. cerevisiae deletion strains, locus YPR167C, strain met16, stronger effect = lower value",0.196 (active)
same,normalized growth,"S. cerevisiae deletion strains, strain wtn01, stronger effect = lower value",0.0859 (active)
same,normalized growth,"S. cerevisiae strains, strain wild type, stronger effect = lower value",0.0579 (active)

# Reference: PubChem BioAssay AID1159580 (chemical genetic matrix, 2015)
